Only a selection was taken, and hits are over-represented in it overall.
NRP1-CendR mod = modulators of CendR peptide binding to human neuropilin-1; inhibition, % at 25 µM; 0.85% of 360,000 active; O14786; FAM-RPARPAR peptide binding to NRP-1, fluorescence polarization;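 active means inhibition or corrected inhibition above about 18%, plus a signal ratio from 0.5 to 1.5, limit read from the data, passing the limit was not always enough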
ERp5 inh = ERp5 (human) disulfide isomerase inhibition | Q15084 | ERp5 insulin aggregation, absorbance 650 nm, 90 min | inhibition, % at 9.99 µM | 0.05% of 350,000 active;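 active means mean replicate inhibition above about 25%, with every replicate also reaching it, limit read from the data, passing the limit was not always enough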
ALR H2O2 inh = human ALR oxidase inhibition via reduced H2O2; P55789; purified ALR, DTT oxidation, H2O2 HRP-luminol luminescence; inhibition, % (concentration not given with the values); 3.8% of 290,000 active; AID 485317;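 active means mean replicate inhibition above about 79%, with every replicate also reaching it, limit read from the data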
PglD DTNB = blocks C. jejuni PglD acetyltransferase activity; 0.098% of 360,000 active; AID 602405; purified PglD enzyme, DTNB colorimetric CoA detection; inhibition, % at 12.5 µM; in the data active means inhibition above about 16%, passing the limit was not always enough
PDI turbidity = inhibitors of human protein disulfide isomerase. P07237. PDI insulin aggregation turbidity, A650, 90 min. inhibition, % at 10 µM. 0.052% of 350,000 active;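 active means mean inhibition across replicates of 30% or more, whatever share of single replicates reach that level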
ARNT TACC3 PPI = disrupts binding between human ARNT and TACC3 | Q9Y6A5 | AlphaScreen His-ARNT PAS-B/GST-TACC3 binding, luminescence; TACC3 fragment carries E629A point mutation | inhibition, % at 9.99 µM | 0.66% of 390,000 active | AID 623870;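 active means mean inhibition of replicates at least 50% and at least half of replicates each reaching 50%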;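 further: 0% = complete ARNT plus TACC3 wells and 100% = ARNT alone without TACC3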
* marks the source's active call; other numbers are inactive results.

Screening COc1ccc(NC(=O)N(C)C[C@@H]2Oc3ccc(NC(=O)Nc4ccc(F)cc4)cc3CC(=O)N([C@@H](C)CO)C[C@@H]2C)cc1 returned ERp5 inh 79*, PglD DTNB -2 and ARNT TACC3 PPI -3.
`C[C@@H]1CN([C@@H](C)CO)C(=O)c2cc(-c3cccc(C(=O)N(C)C)c3)cnc2O[C@H]1CN(C)S(=O)(=O)c1ccccc1` gave ERp5 inh -5, PglD DTNB -4 and ARNT TACC3 PPI 7.
Screening CCCCCC(=O)N/N=C/c1ccc(N(C)C)cc1 returned NRP1-CendR mod 2, ALR H2O2 inh 90*, PglD DTNB -3, PDI turbidity 6 and ARNT TACC3 PPI -2.
O=C1CCC(CCC(=O)N2CCCC(C(=O)c3ccc4c5c(cccc35)CC4)C2)=NN1 (centres undefined) was read as NRP1-CendR mod -8, ERp5 inh 2, ALR H2O2 inh -17, PDI turbidity -4 and ARNT TACC3 PPI 6.
Screening O=C(C[C@H]1CC[C@H]2[C@@H](COC[C@H](O)CN2C(=O)Nc2cc(Cl)cc(Cl)c2)O1)N1CCCCC1 returned ERp5 inh -9, PglD DTNB -3 and ARNT TACC3 PPI 12.
Screening Cc1cccn2cc(-c3cccc(S(=O)(=O)N4CCOCC4)c3)nc12 returned NRP1-CendR mod 13, ERp5 inh 3, ALR H2O2 inh 96*, PglD DTNB 0, PDI turbidity 2 and ARNT TACC3 PPI 2.
`O=C([C@H]1[C@H](CO)[C@H]2Cn3c(ccc(C4=CCCC4)c3=O)[C@@H]1N2C(=O)c1ccncc1)N1CCOCC1` gave ERp5 inh 2, PglD DTNB -2 and ARNT TACC3 PPI 15.
Screening CC(C)OC(=O)CSc1nnc(-c2ccccn2)n1N returned NRP1-CendR mod 1, ERp5 inh 3, ALR H2O2 inh -2, PglD DTNB -1 and PDI turbidity -2.
For CCCCc1c(O)nc(SCC(=O)c2ccccc2)[nH]c1=O the results were NRP1-CendR mod -15, ALR H2O2 inh 99*, PglD DTNB 8, PDI turbidity 20 and ARNT TACC3 PPI 12.
Screening COC(=O)C[C@@H]1C[C@@H]2c3cc(NC(=O)Cc4ccncc4)ccc3O[C@@H]2[C@H](CO)O1 returned ERp5 inh 36*, PglD DTNB 4 and ARNT TACC3 PPI 3.
For Cc1cc2n(n1)C(c1sccc1C)Nc1ccccc1-2 (centres undefined) the results were NRP1-CendR mod -2, ALR H2O2 inh 91*, PglD DTNB -1, PDI turbidity -1 and ARNT TACC3 PPI -5.
Screening CCC(=O)N1CC[C@@H]2[C@H](CO)Nc3ccc(C#Cc4cccnc4)cc3[C@@H]21 returned ERp5 inh 1, PglD DTNB 4 and ARNT TACC3 PPI 5.
C[C@H](CO)N1C[C@H](C)[C@H](CN(C)Cc2ccncc2)Oc2c(NC(=O)C3CCOCC3)cccc2C1=O was read as ERp5 inh -1, PglD DTNB 1 and ARNT TACC3 PPI 7.
O=C(CN1CCOCC1)NCC[C@@H]1CC[C@@H](NS(=O)(=O)c2ccc(Cl)cc2)[C@@H](CO)O1 was read as ERp5 inh 7, PglD DTNB 1 and ARNT TACC3 PPI -3.
Cc1noc(C)c1NC(=O)N(C)C[C@H]1Oc2ccc(NC(=O)CCN3CCOCC3)cc2CC(=O)N([C@@H](C)CO)C[C@H]1C was read as ERp5 inh -1, PglD DTNB 5 and ARNT TACC3 PPI 4.
`CO[C@H]1CN(C)C(=O)c2ccc(NS(C)(=O)=O)cc2OC[C@H](C)N(Cc2cncnc2)C[C@@H]1C` gave ERp5 inh -6.
For Cc1occc1C(=O)NCc1cccc(CNC(=O)c2ccoc2C)c1 the results were NRP1-CendR mod -33, PglD DTNB -2, PDI turbidity 8 and ARNT TACC3 PPI 3.
For COCCn1c(SCC(=O)Nc2ccc(OC)c(S(N)(=O)=O)c2)nc2ccccc21 the results were NRP1-CendR mod 3, ERp5 inh -10, ALR H2O2 inh -26, PglD DTNB -2, PDI turbidity 10 and ARNT TACC3 PPI 2.
CCCc1ccc(-c2cc(N)n[nH]2)cc1 was read as NRP1-CendR mod 6, ERp5 inh -1, ALR H2O2 inh 99*, PglD DTNB 1, PDI turbidity -2 and ARNT TACC3 PPI -8.
`C[C@H]1CCCCO[C@H](CN(C)C(=O)Nc2ccc(C(F)(F)F)cc2)[C@@H](C)CN([C@@H](C)CO)C(=O)c2cc(NC(=O)C3CCCCC3)ccc2O1` gave ERp5 inh -1, PglD DTNB -4 and ARNT TACC3 PPI -2.
Screening Cc1cc(O)ccc1NC(=O)c1ccccc1 returned NRP1-CendR mod 5, ERp5 inh -2, ALR H2O2 inh 99*, PDI turbidity -13 and ARNT TACC3 PPI -4.
O=C(C1CC1)N1CCCCN2[C@@H](CO)[C@@H](c3ccc(-c4ccncc4)cc3)[C@@H]2C1 was read as PglD DTNB 4 and ARNT TACC3 PPI 1.
Screening C=CCNC(=S)Nc1sc2c(c1C(N)=O)CCCC2 returned NRP1-CendR mod -3, ERp5 inh 2, ALR H2O2 inh 98*, PglD DTNB -9 and PDI turbidity -4.
Screening COc1ccc(NC2CCN(C3CC(=O)N(c4ccc(F)c(Cl)c4)C3=O)CC2)cc1 (centres undefined) returned NRP1-CendR mod -15, ALR H2O2 inh 82*, PglD DTNB 2, PDI turbidity 8 and ARNT TACC3 PPI 7.
For COc1ccc(C2=NN(c3ccccc3)C(c3cn(CCC(=O)O)nc3-c3ccccc3)C2)cc1 (centres undefined) the results were NRP1-CendR mod 7, ERp5 inh 7, ALR H2O2 inh 94*, PDI turbidity 6 and ARNT TACC3 PPI -25.
For CC(=O)N1CC(=O)N2[C@@H](CO)[C@H](c3ccc(-c4ccc(C(=O)N(C)C)cc4)cc3)[C@@H]2C1 the results were ERp5 inh -6.
For Nc1ccc2nc(SCC(=O)N3CCOCC3)sc2c1 the results were NRP1-CendR mod -1, ERp5 inh -2, ALR H2O2 inh 99*, PDI turbidity 1 and ARNT TACC3 PPI 7.
For COc1cc(C(=O)N2CCCCC2c2cc(C(=O)N3CCOCC3)no2)cc(OC)c1C (centres undefined) the results were NRP1-CendR mod 6, ERp5 inh 1, PglD DTNB -1 and PDI turbidity -2.
C[C@@H]1CN([C@@H](C)CO)C(=O)c2cc(C3=CCCCC3)cnc2O[C@@H]1CN(C)C(=O)Cc1ccncc1 was read as ERp5 inh -8, PglD DTNB 3 and ARNT TACC3 PPI 3.
For S=c1[nH]nc(-c2ccc(Cl)cc2)n1/N=C/c1ccco1 the results were NRP1-CendR mod 6, ALR H2O2 inh 16, PDI turbidity -19 and ARNT TACC3 PPI -3.
`O=[N+]([O-])c1ccc(Nc2ccccc2)c2nonc12` gave NRP1-CendR mod -78, ERp5 inh 2, ALR H2O2 inh 30, PglD DTNB -2, PDI turbidity -10 and ARNT TACC3 PPI 8.
Screening COc1ccc(CNC(=O)C[C@H]2C[C@@H]3c4cc(NS(=O)(=O)c5ccc(F)cc5)ccc4O[C@@H]3[C@H](CO)O2)cc1 returned ERp5 inh 0, PglD DTNB -1 and ARNT TACC3 PPI -10.
